PubChem BioAssay (NCATS)
Values joined by “and” are separate entries in the source; they are usually repeats but may differ in a detail not shown here. Equal entries are not always repeated. Records with an inconclusive call do not appear. Active and inactive are the calls of the source. Calls come from the whole dose curve; as a rule, active = well fitted curve in the direction sought with a large enough effect; inconclusive = small, poorly fitted or top-dose-only effect, or another doubt; inactive = no such curve, though single readings can be large; an effect the other way counts as inactive or inconclusive.

How the values were obtained:
[1] = target: Cytochrome P450 3A7 (Homo sapiens) (UniProt P24462); assay: Cytochrome P450 family 3 subfamily A member 7 (CYP3A7) small molecule antagonists: luciferase biochemical qHTS assay (AID 1963596); conditions: P450-Glo CYP3A7 enzyme luminescence, 1 h; series mostly up to 57.4 µM; note: % is set by controls: 0 for no effect and ±100 for the full control effect; nearly all actives have a fitted effect of over 40% in size
Chain of Cytochrome P450 3A7 (Homo sapiens) (P24462 whole entry, looked up): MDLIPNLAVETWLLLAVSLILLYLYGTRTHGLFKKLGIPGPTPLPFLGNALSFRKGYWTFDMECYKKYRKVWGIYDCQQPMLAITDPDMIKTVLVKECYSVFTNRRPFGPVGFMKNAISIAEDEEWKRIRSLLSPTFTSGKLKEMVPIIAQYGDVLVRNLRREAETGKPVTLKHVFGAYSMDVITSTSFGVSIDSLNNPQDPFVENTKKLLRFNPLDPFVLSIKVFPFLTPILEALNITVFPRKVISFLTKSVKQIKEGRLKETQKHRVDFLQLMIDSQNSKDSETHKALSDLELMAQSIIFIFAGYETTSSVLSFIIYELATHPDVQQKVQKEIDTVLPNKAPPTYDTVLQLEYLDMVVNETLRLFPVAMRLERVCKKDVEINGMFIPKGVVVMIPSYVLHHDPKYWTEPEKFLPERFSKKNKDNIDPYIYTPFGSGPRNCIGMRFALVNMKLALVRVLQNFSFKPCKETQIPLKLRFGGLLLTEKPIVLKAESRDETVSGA
Summary of the method: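 In this luminescent screen, enzyme and proluciferin substrate meet test compound for 10 min before NADPH regeneration solution drives a 1 h room-temperature reaction; detection reagent halts turnover and luminescence is read 20 min later.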

[2] = Viability qHTS for spleen associated tyrosine kinase inhibitor (SYKi) naive MV4-11 cells (AID 1963823); conditions: MV4-11 AML viability, CellTiter-Glo luminescence, 72 h; series mostly up to 45 µM; note: nearly all actives have a fitted effect of over 40% in size
Summary of the method: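 Viability of MV4-11 AML cells lacking prior SYK inhibitor exposure is scored by CellTiter-Glo luminescence following 72 hr compound incubation at 37 C, 5% CO2, seeded at 500 cells per well.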

[3] = Viability qHTS for spleen associated tyrosine kinase inhibitor (SYKi) drug resistant MV4-11 cells (AID 1963824); conditions: SYKi-resistant MV4-11 viability, CellTiter-Glo, 72 h; series mostly up to 45 µM; note: nearly all actives have a fitted effect of over 35% in size
Summary of the method: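 CellTiter-Glo luminescence, read 10 min after reagent addition, reports viability after a 72 hr compound exposure. Cells are an MV4-11 line made resistant to SYK inhibition, seeded at 500 per well onto compound-containing plates.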

[4] = Cellular viability qHTS for adrenocortical cancer (ACC) cell line SW-13 (AID 1963989); conditions: SW-13 ACC cells viability, CellTiter-Glo, 48 h; activity (max response): stronger effect = lower value;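 note: cells grown in serum-free medium with ITS supplement; % is set by controls: 0 for no effect and ±100 for the full control effect; nearly all actives have a fitted effect of over 65% in size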
Summary of the method: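 Viability was read as CellTiter-Glo luminescence after 48 h compound treatment (up to 46 uM final) of SW-13 cells grown serum-free; titration curves were fit with a four-parameter logistic model to give IC50 and efficacy.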

[5] = Cellular viability qHTS for adrenocortical cancer (ACC) cell line NCI-H295R (AID 1963990); conditions: CellTiter-Glo ATP luminescence, 48 h; series mostly up to 46.1 µM;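 note: 0% = DMSO only wells and -100% = full killing with cytotoxic reference compound; nearly all actives have a fitted effect of over 60% in size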
Summary of the method: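 CellTiter-Glo ATP luminescence, read 48 h after compound addition, measured viability of NCI-H295R adrenocortical cells grown serum-free with ITS. Final concentrations spanned up to 46 uM. Data normalized to DMSO and doxorubicin, fitted for IC50 and maximal response.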

CO[C@@]1(NC(=O)CSC[C@@H](N)C(=O)O)C(=O)N2C(C(=O)O)=C(CSc3nnnn3C)CS[C@@H]21
inactive: Potency [1] | Potency [2] | Potency [3] | activity (max response) [4] -7.39% | Potency [5]

C[N+]1(C)CCCC(OC(=O)C(O)(c2ccccc2)c2ccccc2)C1 (stereo not given)
inactive: Potency [1] | Potency [2] | Potency [3] | activity (max response) [4] -0.325% | Potency [5]

Cn1c(=O)c2[nH]c(Br)nc2n(C)c1=O
inactive: Potency [1] | Potency [2] | Potency [3] | activity (max response) [4] -1.12% | Potency [5]

O=C(O)[C@H](O)[C@@H](O)[C@H](O[C@@H]1O[C@H](CO)[C@H](O)[C@H](O)[C@H]1O)[C@H](O)CO
inactive: Potency [1] | Potency [2] | Potency [3] | activity (max response) [4] 9.39% | Potency [5]

C#CC(C)(CC)OC(=O)c1ccccc1C(=O)O (stereo not given)
inactive: Potency [1] | Potency [2] | Potency [3] | activity (max response) [4] 8.16% | Potency [5]

CC(C(=O)O)c1ccc2c(c1)Cc1cccnc1O2 (stereo not given)
inactive: Potency [1] | Potency [2] | Potency [3] | activity (max response) [4] -0.725% | Potency [5]

O=C(NCCCN1CCOCC1)c1ccc(Cl)cc1
inactive: Potency [1] | Potency [2] | Potency [3] | activity (max response) [4] 5.56% | Potency [5]

CCN(CC)CC(=O)Nc1c(C)cccc1C(=O)OC
inactive: Potency [1] | Potency [2] | Potency [3] | activity (max response) [4] -5.08% | Potency [5]

CN1C(=O)CC[C@H]1c1cccnc1
inactive: Potency [1] | Potency [2] | Potency [3] | activity (max response) [4] 2.26% | Potency [5]

O=C(O)/C=C/c1ccc(Cn2ccnc2)cc1
inactive: Potency [1] | Potency [2] | Potency [3] | activity (max response) [4] 7.34% and 4.34% | Potency [5]
